Bioassay records deposited in PubChem BioAssay by several laboratories.
A selection: hits, their analogues and other compounds. The true share with any hit is near 4.5%.
Gli-Sufu antag: Gli-Sufu pathway antagonists, primary screen, luciferase luminescence, Sufu-KO-LIGHT cells, uHTS; Sufu-KO-LIGHT fibroblasts, Gli luciferase reporter luminescence; inhibition, % at 5 µM; hit rate 0.74% among 340,000;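 active = inhibition above about 55%, limit read from the data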
697 NFkB inh: inhibitors of PMA/ionomycin-induced NF-kB reporter, 697 cells, primary screen, B-cell NF-kB inhibitor project, cell-based, luminescence, uHTS; 697 B-cell NF-kB luciferase reporter, 16 h; hit rate 0.33% among 330,000; inhibition, % at 4 µM; AID 435022, 2010; in the data active = inhibition above about 35%
aSyn 5UTR inh: MLPCN primary screen, SNCA 5' untranslated region; alpha-synuclein 5'UTR reporter, inhibitor activity; inhibition, % (tested at 7.5 µM); hit rate 0.82% among 300,000; AID 1813, 2009; in the data active = inhibition above about 60%; inconclusive = no clear call, values can overlap the other calls;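 note: H4 neuroglioblastoma cells stably carrying SNCA 5'UTR luciferase fusion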
Jurkat NFkB inh: inhibitors of induced NF-kB luciferase reporter, primary screen, TCR NF-kB activation inhibitor project, cell-based, luminescence, uHTS; Jurkat, PMA/ionomycin-induced NF-kB luciferase reporter; inhibition, % at 4 µM; hit rate 0.53% among 330,000; AID 435003, 2010; in the data active = inhibition above about 50%
CSC inhib: cancer stem cell viability inhibitors, primary screen, luminescence | cancer stem cell-like cells viability | inhibition, % at 7.5 µM | hit rate 1.1% among 300,000 | AID 2717, 2010; in the data active = inhibition above about 75%; inconclusive = no clear call, values can overlap the other calls; tested in HMLE shEcad cells
Mdm2-MdmX inh: inhibitors of human Mdm2-MdmX association, primary screen, cell-based, luminescence, split luciferase, SaOS-2, uHTS; Protein Mdm4 (Homo sapiens) + E3 ubiquitin-protein ligase Mdm2 (Homo sapiens), …; inhibition, % at 8 µM; hit rate 3% among 330,000; SaOS-2 split-luciferase Mdm2/MdmX complementation;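 active = inhibition of at least 50% at 8 µM in the primary screen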
Target sequence (O15151 whole entry, looked up): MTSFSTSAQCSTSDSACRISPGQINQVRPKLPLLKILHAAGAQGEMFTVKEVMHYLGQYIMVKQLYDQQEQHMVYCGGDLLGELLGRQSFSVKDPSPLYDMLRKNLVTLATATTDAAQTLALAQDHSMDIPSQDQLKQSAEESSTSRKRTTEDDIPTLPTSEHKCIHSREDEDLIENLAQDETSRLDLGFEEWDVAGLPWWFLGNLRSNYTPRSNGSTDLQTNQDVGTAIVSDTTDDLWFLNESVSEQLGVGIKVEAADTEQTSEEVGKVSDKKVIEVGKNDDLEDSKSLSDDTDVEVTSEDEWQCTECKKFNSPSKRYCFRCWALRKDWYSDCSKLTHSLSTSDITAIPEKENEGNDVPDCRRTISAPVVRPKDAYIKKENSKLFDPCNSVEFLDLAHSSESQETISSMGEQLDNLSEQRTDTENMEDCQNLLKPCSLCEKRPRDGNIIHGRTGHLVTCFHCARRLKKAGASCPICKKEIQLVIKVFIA
Target sequence (Q00987 whole entry, looked up): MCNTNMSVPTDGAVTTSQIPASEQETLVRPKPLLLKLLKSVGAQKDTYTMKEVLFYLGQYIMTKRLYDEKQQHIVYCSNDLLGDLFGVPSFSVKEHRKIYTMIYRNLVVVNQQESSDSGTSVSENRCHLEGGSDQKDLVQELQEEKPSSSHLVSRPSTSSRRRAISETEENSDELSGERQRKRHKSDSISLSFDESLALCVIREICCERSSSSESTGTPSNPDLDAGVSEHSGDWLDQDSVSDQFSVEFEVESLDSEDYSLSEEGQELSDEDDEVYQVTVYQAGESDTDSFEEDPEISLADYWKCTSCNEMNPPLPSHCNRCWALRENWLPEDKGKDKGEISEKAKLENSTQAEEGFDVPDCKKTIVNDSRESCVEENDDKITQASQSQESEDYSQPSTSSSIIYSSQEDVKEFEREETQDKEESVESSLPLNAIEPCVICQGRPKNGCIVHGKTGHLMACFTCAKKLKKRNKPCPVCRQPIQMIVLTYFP
Jurkat NFkB conf: PMA/ionomycin-induced NF-kB reporter inhibitors, Jurkat retest, confirmation, T-cell NF-kB inhibitor project, cell-based, luminescence, single concentration | shares compounds with Jurkat NFkB inh | Jurkat NF-kB luciferase, 16 h | inhibition, % at 4 µM | hit rate 27% among 2,700 | AID 435020, 2010;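 active = inhibition reaching about 45% at 4 µM in either replicate, limit read from the data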
697 NFkB conf: PMA/ionomycin-induced NF-kB reporter inhibitors, 697 retest, confirmation, B-cell NF-kB inhibitor project, cell-based, luminescence, single concentration. shares compounds with 697 NFkB inh. 697 B-cell NF-kB luciferase, 16 h. inhibition, % at 4 µM. hit rate 35% among 2,000. AID 449746, 2010; in the data active = inhibition mostly above about 28%, no sharp cut-off; inactive = mostly below about 22%
Hits are given with their value; 0 = inactive; ? = inconclusive; - = no result shown.

SMILES	Gli-Sufu antag	697 NFkB inh	aSyn 5UTR inh	Jurkat NFkB inh	CSC inhib	Mdm2-MdmX inh	Jurkat NFkB conf	697 NFkB conf
COCC(=O)Nc1c(C(=O)Nc2ccc3c(c2)OCCO3)oc2ccccc12	0	0	0	0	0	0	0	-
O=C(Nc1ccc2ccccc2c1)c1ccccc1F	0	0	0	0	0	0	0	0
Cc1ccc(C(=O)C2CCN(CC(=O)N3CCN(c4ccc(F)cc4)CC3)CC2)cc1	0	0	0	0	0	0	-	-
Cc1cccc(/C(N)=N/OC(=O)c2ccc(F)cc2)c1	0	0	0	0	0	0	-	0
Nc1ccccc1C#Cc1ccccc1	0	0	0	55	0	0	0	0
O=C(NC1CCN(Cc2ccccc2)C1)c1cc(COc2ccc(F)cc2F)on1 (stereo not drawn)	0	0	0	0	0	0	-	-
COC(=O)C1CCN(C(=O)c2oc3c(Cl)cc(C)cc3c2C)CC1	0	0	0	0	0	0	-	0
Cc1ccc(N/C=C/C(=O)c2ccccc2)cc1Br	0	0	0	0	0	0	0	0
COC(=O)CCn1nnc(-c2ccc(C(C)C)cc2)n1	56.7	69.4	119.1	64.0	0	0	61.2	77.8
COc1ccc2oc(C(=O)Nc3nc4ccccc4[nH]3)c(C)c2c1	0	0	0	0	0	0	0	-
Cc1cc(N2CCCCC2)n2ncc(-c3ccc(Cl)cc3)c2n1	0	0	0	0	84	0	0	0
Cc1ccc(-c2cc(-c3ccccc3)no2)cc1	0	0	0	0	0	0	0	0
Cc1cc(N2CCCCC2)n2ncc(-c3ccccc3)c2n1	0	0	0	0	0	0	0	0
Cc1ccc2oc(-c3ccc(NC(=O)c4cccnc4)cc3)nc2c1	0	0	0	0	-	0	-	0
O=C(Nc1ccc2c(c1)CCC2)c1cccc(OC(F)F)c1	0	0	0	0	0	0	0	-
O=c1c2c3c(sc2nc2n1N=C(c1cccs1)CS2)CCCC3	0	0	0	0	0	0	0	0
Cc1ccc(-c2nc3cc(C)ccc3o2)cc1	0	0	72.5	0	-	0	0	0
C/C(N)=C(/C#N)C(=O)CSc1nnc(-c2ccc3c(c2)OCO3)o1	0	0	?	0	0	0	0	0
Cc1ccc2nc(NC(=O)c3ccc(Cl)s3)sc2c1	0	0	0	0	0	0	0	-
CC1CCc2c(sc(NC(=O)CSc3ncn[nH]3)c2C#N)C1 (stereo not drawn)	0	58	91	61	0	0	61	52
Cc1cc(-c2ccccc2)n2ncc(-c3ccccc3)c2n1	0	0	0	0	-	0	0	0
N#Cc1c(NC(=O)c2ccccc2)sc2c1CCCCC2	0	0	0	0	0	0	0	0
Brc1ccc(-c2cn3ccccc3n2)cc1	0	0	0	0	0	0	0	0
Cc1nn(-c2ccccc2)c(Cl)c1/C=N/Nc1nc2ccccc2[nH]1	0	0	0	0	0	0	0	0
Cc1ccc2c(c1)COc1c3ccc(C(=O)O)cc3nn1-2	-	75.8	0	92.7	0	0	68.2	0
SMILES	Gli-Sufu antag	697 NFkB inh	aSyn 5UTR inh	Jurkat NFkB inh	CSC inhib	Mdm2-MdmX inh	Jurkat NFkB conf	697 NFkB conf
C/C(=N\Nc1cccc2cccnc12)c1ccccn1	0	0	0	0	0	0	0	0
CCNC(=S)N1CCN(c2ccccn2)CC1	0	0	0	0	-	0	-	-
CC(C)(C)c1ccc2c(c1)C(=O)c1ccccc1C2=O	0	0	0	0	0	0	0	0
OC[C@H]1O[C@@H](n2cnc3c(NC4CCCC4)ncnc32)[C@H](O)[C@@H]1O	0	0	0	0	0	0	-	-
COc1ccc(C(=O)Nc2ccc3ccccc3c2)c(OC)c1	0	0	0	0	0	0	0	0
N#Cc1cc2c(nc1SCC(=O)Nc1nccs1)CCCCC2	0	0	0	0	0	0	0	0
O=C(CCCC(=O)c1ccc(O)cc1)c1ccc(O)cc1	0	0	0	0	0	0	0	-
COc1ccc2nc(NC(=S)N(C)C)sc2c1	0	0	0	0	0	0	0	0
O=C(/C(=C/c1ccccc1)c1ccccc1)N1CCCCC1	0	0	0	0	0	0	-	-
O=c1[nH]c(/C=C/c2ccccc2Cl)nc2ccccc12	0	0	0	0	-	0	-	-
CN1CCN(C2Cc3ccccc3Sc3ccc(Cl)cc32)CC1 (stereo not drawn)	0	0	-	0	0	0	-	-
Cc1cc(NCCN2CCOCC2)n2ncc(-c3ccccc3)c2n1	0	0	0	0	0	0	0	-
CN=c1scc(C)n1/N=C/c1ccc(O)cc1O	0	0	0	0	0	0	0	0
c1ccc(-c2noc(-c3ccc4c(c3)OCO4)n2)cc1	0	0	0	0	-	0	0	0
CCCCc1ccc(-c2ccc(C)cc2O)nc1	0	0	84	0	0	0	0	0
O=S(=O)(c1cccc(Cl)c1)N1CCSc2ccccc21	0	0	-	0	0	0	-	-
O=C(c1ccccc1)n1ccc(-c2cnc(-c3ccccc3)s2)n1	0	0	0	0	0	0	0	-
COc1ccc(/C=C/C(=O)OCC(=O)NCCc2ccccc2)c(OC)c1	0	0	-	0	0	0	-	-
CC(C)CN(CCCNC(=O)CN1N=C(c2ccc(Cl)cc2)CCC1=O)CC(C)C	-	0	0	0	0	0	-	-
CCOc1ccc2nc(N3CCCCCC3)sc2c1	0	0	0	0	0	0	0	-
CC1CN/C(=C\C(=O)c2ccc(Cl)cc2)C(=O)N1 (stereo not drawn)	0	0	0	0	0	0	0	0
CC(C)(C)c1ccc(-c2nc3cc(N)ccc3o2)cc1	0	0	0	0	0	0	0	-
Cc1ccc2c(c1)S/C(=C\c1cccc[n+]1C)N2CCO	0	0	0	0	0	0	-	-
COc1ccc(O)c(C(=O)CC(=O)c2ccccc2)c1	-	0	0	0	0	0	0	0
Cc1ccc(-c2csc(NC(=O)C3CCN(S(=O)(=O)c4cccs4)CC3)n2)cc1	0	62.4	0	63.0	0	0	73.3	67.2
O=C(COc1ccccc1Cl)Nc1ccc(Cl)cn1	0	0	0	0	0	0	0	-
COc1ccccc1C(=O)NC(=S)Nc1cccnc1Cl	0	0	0	0	0	0	-	0
